# Measurements reported in PubChem BioAssay (Tox21).
# Calls of active or inactive are those of the source. The call rests on the fitted dose curve.
# Molecular target: Thyrotropin-releasing hormone receptor (Homo sapiens) (UniProt P34981)
# Assay: qHTS assay to identify small molecule agonists of the thyrotropin-releasing hormone receptor (TRHR) signaling pathway (AID 1346891);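 further: HEK293 cells expressing TRHR with calcium dye readout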
# Settings: TRHR-HEK293 calcium fluorescence, agonist mode; series mostly up to 57.6 µM
# In short: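 Kinetic fluorescence (3 min, 1 s intervals) reported intracellular calcium after compound transfer onto TRHR-Hek293 cells pre-loaded with dye for 2 h at 37 °C.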
# Thyrotropin-releasing hormone receptor (Homo sapiens), sequence (P34981 whole entry, looked up): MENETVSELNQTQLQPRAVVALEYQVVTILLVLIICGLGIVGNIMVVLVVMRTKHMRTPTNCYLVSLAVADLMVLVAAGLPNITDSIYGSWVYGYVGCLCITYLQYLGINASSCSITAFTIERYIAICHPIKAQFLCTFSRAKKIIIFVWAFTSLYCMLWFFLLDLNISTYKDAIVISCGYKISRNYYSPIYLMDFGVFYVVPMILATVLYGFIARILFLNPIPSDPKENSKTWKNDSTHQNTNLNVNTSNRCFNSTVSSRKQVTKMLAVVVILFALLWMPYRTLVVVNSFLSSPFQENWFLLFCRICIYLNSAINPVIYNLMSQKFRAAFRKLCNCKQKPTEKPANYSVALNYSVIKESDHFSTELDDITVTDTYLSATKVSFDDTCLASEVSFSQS
row,SMILES,outcome
1,CC(C)(C#N)N=NC(C)(C)C#N,inactive
2,O=[N+]([O-])c1ccc(Cl)c([N+](=O)[O-])c1,inactive
3,CC(C)=CC1C(C(=O)OCN2C(=O)C3=C(CCCC3)C2=O)C1(C)C (stereo not drawn),inactive
4,C[N+](C)(C)C,inactive
5,ClCC(Cl)CCl,inactive
6,ClC(Cl)=C(Cl)C(Cl)=C(Cl)Cl,inactive
7,O=NN(c1ccccc1)c1ccccc1,inactive
8,CNC(=S)S,inactive
9,C[C@]12CC[C@H]3[C@@H](CCC4=CC(=O)CC[C@@H]43)[C@@H]1CC[C@@H]2O,inactive
10,c1ccc(C2CO2)cc1 (stereo not drawn),inactive
11,CCC1(c2ccc(N)cc2)CCC(=O)NC1=O (stereo not drawn),inactive
12,CC(C)(c1ccccc1)c1ccc(O)c(C(C)(C)c2ccccc2)c1,inactive
13,CC(C)(c1ccc(OCC2CO2)cc1)c1ccc(OCC2CO2)cc1 (stereo not drawn),inactive
